The results in this text go back to PubChem BioAssay (NCI).

SMILES strings stand for the structures. This is part of a sample that, as a whole, favours compounds with a hit. Of some 83,000 tested, about 20% had one in any assay.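 Compound tested at a single concentration for 48 hours in 96-well plates; a percent growth value below 10 was scored as active.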 Active and inactive are the calls of the source.

The assay deals with LOX IMVI melanoma. Put plainly: NCI-60 one-dose screen, 48 h (100 = growth as untreated, 0 = no growth, -100 = all killed). Conditions: 10 µM unless noted.
Regarding `Cc1nc(Nc2ccc(NC(=S)Nc3ccccc3)cc2)nc2nc(Nc3cccc(Cl)c3)[nH]c(=O)c12`, the growth was 92% (inactive).
`O=[N+]([O-])c1ccc(-c2cc3c(Nc4ccc(Sc5nc6ccccc6s5)c(Cl)c4)ncnc3s2)cc1`: the growth is 29.6% (inactive).
Turning to `CC(=[N-])N1CCC[C@@H](Nc2c3ccccc3nc3ccccc23)C1.[Cl][Pt].[NH-]CCC[NH-]`, the growth is 27.9% (inactive).
To `OC(c1cccc(OCc2ccccc2)c1)c1nnc(-c2ccccc2)o1` (centres undefined) belongs 84.9% (inactive); to `COc1ccc(-c2nnc(SCC(=O)NC3=NN=C(c4ccccc4)CS3)o2)cc1`, 101% (inactive); to `CC(=O)Nc1cccc(C2=CC(c3ccc(C)cc3)n3ncnc3N2)c1` (centres undefined), 93.8% (inactive).
To `CC(C)OC(=O)NNC(=O)c1ccncc1` belongs 101% (inactive).
To `O=C(CC1Sc2ccccc2NC1=O)NNc1ccc(F)cc1` (centres undefined) belongs 18.5% (inactive); to `CCCCCCCSc1ccc(C(=O)O)cc1`, 103% (inactive); to `CC(c1ccc(-n2cccn2)cc1)c1cnc(N2CCc3ccc(C(N)=O)cc3C2)s1` (centres undefined), 66.4% (inactive).
For `CCN(CC)CCCNC(=O)c1ccc(N)cc1`, the growth is 103% (inactive).
For the compound `CSc1nc2sc3cc(Cl)ccc3n2c(=N)c1C#N`, the growth is 86.8% (inactive).
The same measure for `CCNCCNc1cc(C2CCCC2)c(C#N)c2nc3ccccc3n12`: -79% (active).
To `COc1cc2oc3cc(C)oc(=O)c3c2cc1OC` belongs 103% (inactive); to `Cc1nc(Nc2cccc(NC(=O)Nc3ccc(Cl)cc3)c2)c2ccccc2n1`, 88.7% (inactive); to `CCc1c(C(=O)N[C@@H]2c3cc(Cl)ccc3CC[C@@H]2O)[nH]c(C)c1C(C)=O`, 50.9% (inactive).
The same measure for `O=C(CC12CC3CC(CC(C3)C1)C2)NCCOCCOCCOCCNC(=O)c1cc2c(o1)C(=O)c1ccccc1C2=O`: -52.4% (active).
Regarding `Cc1cc2c(F)c(Oc3ncnc(Nc4ccc(N5C[C@@H](C)N[C@@H](C)C5)cc4)c3C#N)cc(F)c2[nH]1`, the growth is -60.5% (active).
The same measure for `COc1ccc(NC(=O)c2cccc(-c3cc(=O)c4c(O)c(OC)c(OC)cc4o3)c2)cc1`: 79.7% (inactive); for `Nc1c(-c2nc3ccc(Br)cc3c(=O)[nH]2)nnn1-c1ccccc1`: 80.4% (inactive); for `CCOc1cc(N)ccc1C(=O)NCCCN(CC)CC`: 100% (inactive).
On to `CCN(CC)S(=O)(=O)c1ccc(O)c(NC(=O)c2[nH]c(C)c(C(C)=O)c2CCc2ccc(Cl)cc2)c1`, for which the growth was 39.5% (inactive).
The same measure for `C=CC(=O)Nc1cccc(C)c1Nc1cc(-c2cccnc2Cc2c(C)c(OC)cc(OC)c2C)ncn1`: 13.9% (inactive).
To `CC(C)c1ccc(C(=O)OC(=O)c2ccc(C(C)C)cc2)cc1` belongs 91.5% (inactive).
